# Test results: PubChem BioAssay
# “And” between values parts separate entries of the source, which are not always exact repeats. Identical values can stand only once. The source made the active and inactive calls.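 How the source made its calls, unless noted: active means compound raises GLP1 secretion from the human gut endocrine cells, with no numeric limit stated; inactive means the rest.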
# Legend:
# [1] = stimulators of nuclear beta-catenin in C2C12, primary screen, imaging, WNT3A-conditioned medium, mouse C2C12, NPC library (AID 1117326; in the data active means nuclear beta-catenin stimulation mostly above about 4.2%, no sharp cut-off; inactive means mostly below about 10%); conditions: stronger effect = higher value
# [2] = stimulators of insulin release from INS-1E, primary screen, cell-based, 5 mM glucose, NPC library (AID 1117329;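 active means compound raises insulin release from rat beta cells at 5 mM glucose, no numeric limit stated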); conditions: rat INS-1E insulin secretion, at 10 µM, stronger effect = higher value
# [3] = growth inhibition of GSK3B-pretreated HCT116 cells – cell-based, CellTiter-Glo, 0.2 to 20 µM (AID 1117336;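 active means compounds lowering colon cancer cell viability after pretreatment blocking the GSK3B kinase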); conditions: HCT116 viability after GSK3B inhibitor, at 20 µM, stronger effect = higher value
# [4] = inhibition of endothelial tube formation, primary screen, imaging, VEGF stimulated, CD31 staining, tube area, NPC library (AID 1117340;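 active means compound that reduces growth-factor-driven endothelial tube area in a mixed cell culture, no cutoff stated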); conditions: VEGF-stimulated ADSC/ECFC co-culture, at 10 µM, stronger effect = higher value
# [5] = glucagon-like peptide 1 release enhancers, primary assay, NCI-H716 cell line, NPC library (AID 1117341); conditions: NCI-H716 cells, at 10 µM, stronger effect = higher value
# [6] = HCT116 colon cancer cell growth inhibition, primary screen, CellTiter-Glo luminescence, NPC library (AID 1117342;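 active means compounds that lower survival of HCT116 colon cancer cells in the luminescence readout, no numeric limit stated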); conditions: at 20 µM (top of the series)
# [7] = CellTiter-Glo luminescent readout of SW480 viability loss, NPC library primary (AID 1117343;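 active means compounds that lower viability of the colon cancer cells in the luminescence readout, with no numeric limit stated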); conditions: CellTiter-Glo luminescence; at 20 µM (top of the series) unless noted
# [8] = decreased DLD-1 cellular survival, CellTiter-Glo luminescent readout, NPC compound collection, primary HTS (AID 1117346;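 active means compounds that lower survival of DLD-1 colon cancer cells in the luminescence readout, no cutoff given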); conditions: DLD-1 viability, CellTiter-Glo luminescence; at 20 µM (top of the series)
# [9] = differential killing of epithelial or mesenchymal cells, primary screen, imaging, PC-3E GFP, TEM4-18 mCherry, co-culture (AID 1345086;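 active means compounds killing one labelled cell type while sparing the other, by normalised counts and ratio limits, not self-fluorescent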;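 on all read-outs here: cells exposed to compound for 72 h before imaging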;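 on red/green cell ratio (normalised): normalised mesenchymal count divided by normalised epithelial count so high means epithelial killing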); conditions: imaging cell counts, at 1 µM; for red/green cell ratio (normalised): actives lie on both sides, counts scaled to control wells, 1 = unselective
# [10] = sensitizers of A549 cells to miR-34 induction, primary screen, imaging, A549 dox-inducible miR-34, nuclei and caspase counts (AID 1347080;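 active means compounds whose cell count with miR-34 switched on is under 0.7 times the count with it off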); conditions: A549 miR-34 inducible, Hoechst nuclei count, 48 h
# [11] = biological target: NAD(+) hydrolase SARM1 (Homo sapiens) (UniProt Q6SZW1); assay: SARM1 TIR NADase inhibitors, cell lysate, NAD-Glo luminescence (AID 1508614;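 active means compound whose remaining NAD level is above about 45 nM, limit read from the data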); conditions: SAM-TIR HEK293T lysate NADase, at 1 µM, stronger effect = higher value
# [12] = hESC survival regulators, cell-based (AID 493140; call rule not given here;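 further: cells exposed to compounds for four days before counting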); conditions: human embryonic stem cell survival screen; stronger effect = higher value
# [13] = liver-stage malaria parasite growth inhibition, primary screen, cell-based, HepG2, luciferase luminescence, HepG2 viability (AID 624349; in the data active means parasite load remaining mostly below about 12%, no sharp cut-off; inactive means mostly above about 10%;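 further: 100% = mean of DMSO negative control wells on the same plate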); conditions: P. berghei liver stage in HepG2, luciferase luminescence, concentration not given here; parasite load remaining: stronger effect = lower value; viability: measured here: HepG2 viability without parasites
# [14] = survival rescue of mitochondrial mutant cells in low glucose, primary screen, MELAS cybrids, Rieske KO mouse fibroblasts, CellTiter-Glo (AID 1508586;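 active means mean z-score across replicates of 1.96 or higher in either the MELAS or the Rieske mutant cell line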;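 further: z relative to plate mean and SD of compound and empty wells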)
# [15] = measured here: epithelial PC-3E GFP cell survival
# [16] = measured here: mesenchymal TEM4-18 mCherry cell survival
# [17] = stronger effect = lower value, cell number ratio, induced over uninduced
# [18] = measured here: relative caspase fold change +Dox/-Dox
# [19] = measured here: total cells with miR-34 induction, stronger effect = lower value
# [20] = measured here: total cells without miR-34 induction
# [21] = MELAS cybrid survival, CellTiter-Glo 48 h, stronger effect = higher value
# [22] = Rieske KO mouse fibroblast survival, CellTiter-Glo 72 h
# NAD(+) hydrolase SARM1 (Homo sapiens), sequence (Q6SZW1 whole entry, looked up): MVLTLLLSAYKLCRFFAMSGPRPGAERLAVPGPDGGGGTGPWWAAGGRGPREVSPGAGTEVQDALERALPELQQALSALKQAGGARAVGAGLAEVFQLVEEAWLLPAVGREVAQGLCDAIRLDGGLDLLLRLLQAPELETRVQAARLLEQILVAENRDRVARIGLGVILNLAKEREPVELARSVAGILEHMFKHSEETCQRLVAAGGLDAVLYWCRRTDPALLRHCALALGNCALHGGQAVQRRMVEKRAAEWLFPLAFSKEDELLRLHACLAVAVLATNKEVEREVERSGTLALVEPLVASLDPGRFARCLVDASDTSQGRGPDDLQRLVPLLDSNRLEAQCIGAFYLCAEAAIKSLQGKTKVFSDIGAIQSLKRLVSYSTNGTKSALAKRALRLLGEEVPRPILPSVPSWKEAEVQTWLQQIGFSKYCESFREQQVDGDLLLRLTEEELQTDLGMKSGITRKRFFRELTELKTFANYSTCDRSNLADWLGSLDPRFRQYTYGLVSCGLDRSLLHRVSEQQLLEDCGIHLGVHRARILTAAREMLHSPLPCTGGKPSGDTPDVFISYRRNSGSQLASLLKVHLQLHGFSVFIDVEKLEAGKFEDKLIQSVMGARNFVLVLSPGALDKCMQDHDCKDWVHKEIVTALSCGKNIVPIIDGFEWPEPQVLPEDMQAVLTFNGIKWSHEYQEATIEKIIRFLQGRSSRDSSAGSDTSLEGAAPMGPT
smiles,measurement,setting,value
Cc1cccc(C)c1NC(=O)c1ccccc1C(=O)O,nuclear beta-catenin stimulation,[1]; at 10 µM,0.1% (inactive)
same,nuclear beta-catenin stimulation,"[1]; stimulation, at 2 µM",0.7%
same,insulin secretion stimulation,[2],-0.4% (inactive)
same,viability decrease,[3],-4.6% (inactive)
same,tube area decrease,[4],-28.9% (inactive)
same,GLP1 secretion stimulation,[5],1.9% (inactive)
same,inhibition of viability,[6],3.1% (inactive)
same,viability decrease (inhibition),[7],49.6% (inactive)
same,viability decrease (inhibition),[8],17.1% (inactive)
same,red/green cell ratio (normalised),[9],0.84 (inactive)
same,normalised cell number,[9]; [15],0.94
same,normalised cell number,[9]; [16],0.79
same,fold change,[10]; [17],0.96 (inactive)
same,fold change,[10]; [18],0.664
same,cell count,[10]; [19],8770
same,cell count,[10]; [20],9130
same,remaining NAD,[11],10 nM (inactive)
CC(C)(C)CC(C)(C)c1cc(Cc2cc(C(C)(C)CC(C)(C)C)cc(-n3nc4ccccc4n3)c2O)c(O)c(-n2nc3ccccc3n2)c1,nuclear beta-catenin stimulation,[1]; at 10 µM,3.9% (inactive)
same,nuclear beta-catenin stimulation,"[1]; stimulation, at 2 µM",2.5%
same,insulin secretion stimulation,[2],1.7% (inactive)
same,viability decrease,[3],9.1% (inactive)
same,tube area decrease,[4],-10.3% (inactive)
same,GLP1 secretion stimulation,[5],3.4% (inactive)
same,inhibition of viability,[6],1.9% (inactive)
same,viability decrease (inhibition),[7],-54% (inactive)
same,viability decrease (inhibition),[8],7.4% (inactive)
same,red/green cell ratio (normalised),[9],0.81 (inactive)
same,normalised cell number,[9]; [15],1.28
same,normalised cell number,[9]; [16],1.04
same,fold change,[10]; [17],0.928 (inactive)
same,fold change,[10]; [18],0.844
same,cell count,[10]; [19],9130
same,cell count,[10]; [20],9830
same,remaining NAD,[11],10 nM (inactive)
CCC1NC(=O)c2cc(S(N)(=O)=O)c(Cl)cc2N1 (stereo unspecified),survival,[12],5.17 (inactive)
same,parasite load remaining,[13],89.6% (inactive)
same,viability,[13],77.9%
same,nuclear beta-catenin stimulation,[1]; at 10 µM,1.2% (inactive)
same,nuclear beta-catenin stimulation,"[1]; stimulation, at 2 µM",2.9%
same,insulin secretion stimulation,[2],-1.7% (inactive)
same,viability decrease,[3],-8.4% (inactive)
same,tube area decrease,[4],2.1% (inactive)
same,GLP1 secretion stimulation,[5],8.6% (inactive)
same,inhibition of viability,[6],-5.7% (inactive)
same,viability decrease (inhibition),[7],-10.9% (active)
same,viability decrease (inhibition),[8],-14% (inactive)
same,red/green cell ratio (normalised),[9],0.98 (inactive)
same,normalised cell number,[9]; [15],1.22
same,normalised cell number,[9]; [16],1.2
same,fold change,[10]; [17],0.92 (inactive)
same,fold change,[10]; [18],0.404
same,cell count,[10]; [19],8110
same,cell count,[10]; [20],8810
same,z-score,[14]; [21],-1.3 (inactive)
same,z-score,[14]; [22],-1.37
same,remaining NAD,[11],10 nM (inactive)
CC(=O)c1ccc2c(c1)N(CCCN1CCC(CCO)CC1)c1ccccc1S2,survival,[12],3.92 (inactive)
same,parasite load remaining,[13],69.8% (inactive)
same,viability,[13],79.8%
same,nuclear beta-catenin stimulation,[1]; at 10 µM,3% (inactive)
same,nuclear beta-catenin stimulation,"[1]; stimulation, at 2 µM",0.4%
same,insulin secretion stimulation,[2],1.7% (inactive)
same,viability decrease,[3],78.7% (active)
same,tube area decrease,[4],3.9% (inactive)
same,GLP1 secretion stimulation,[5],-6.7% (inactive)
same,inhibition of viability,[6],77.2% (active)
same,viability decrease (inhibition),[7],85.4% (active)
same,viability decrease (inhibition),[8],60% (active)
same,red/green cell ratio (normalised),[9],1.13 (inactive)
same,normalised cell number,[9]; [15],0.92
same,normalised cell number,[9]; [16],1.04
same,fold change,[10]; [17],0.911 (inactive)
same,fold change,[10]; [18],0.592
same,cell count,[10]; [19],8130
same,cell count,[10]; [20],8930
same,z-score,[14]; [21],-0.364 (inactive)
same,z-score,[14]; [22],-0.0941
same,remaining NAD,[11],10 nM (inactive)
CC(=O)N[C@@H](CC(C)C)C(=O)O,survival,[12],3.17 (inactive)
same,parasite load remaining,[13],73.5% (inactive) and 218% (inactive)
same,viability,[13],98.8% and 70.6%
same,nuclear beta-catenin stimulation,[1]; at 10 µM,0% (inactive)
same,nuclear beta-catenin stimulation,"[1]; stimulation, at 2 µM",1.3%
same,insulin secretion stimulation,[2],-1% (inactive)
same,viability decrease,[3],-27.2% (inactive)
same,tube area decrease,[4],-4.7% (inactive)
same,GLP1 secretion stimulation,[5],-1.9% (inactive)
same,inhibition of viability,[6],-7.5% (inactive)
same,viability decrease (inhibition),[7],28% (inactive)
same,viability decrease (inhibition),[8],-12.9% (inactive)
same,red/green cell ratio (normalised),[9],0.81 (inactive)
same,normalised cell number,[9]; [15],1.12
same,normalised cell number,[9]; [16],0.91
same,fold change,[10]; [17],0.893 (inactive)
same,fold change,[10]; [18],1.09
same,cell count,[10]; [19],9170
same,cell count,[10]; [20],10300
same,z-score,[14]; [21],0.637 (inactive)
same,z-score,[14]; [22],-0.175
NC(=O)NS(=O)(=O)c1ccc(N)cc1,nuclear beta-catenin stimulation,[1]; at 10 µM,-1.6% (inactive)
same,nuclear beta-catenin stimulation,"[1]; stimulation, at 2 µM",0.3%
same,insulin secretion stimulation,[2],5.8% (inactive)
same,viability decrease,[3],-1.6% (inactive)
same,tube area decrease,[4],-10.6% (inactive)
same,GLP1 secretion stimulation,[5],-4.5% (inactive)
same,inhibition of viability,[6],6.1% (inactive)
same,viability decrease (inhibition),[7],75.8% (active)
same,viability decrease (inhibition),[8],-12.6% (inactive)
same,red/green cell ratio (normalised),[9],0.74 (inactive)
same,normalised cell number,[9]; [15],1.37
same,normalised cell number,[9]; [16],1.02
same,fold change,[10]; [17],0.96 (inactive)
same,fold change,[10]; [18],0.945
same,cell count,[10]; [19],8990
same,cell count,[10]; [20],9360
same,remaining NAD,[11],10 nM (inactive)
NS(=O)(=O)c1ccc(C(=O)O)cc1,nuclear beta-catenin stimulation,[1]; at 10 µM,1.5% (inactive)
same,nuclear beta-catenin stimulation,"[1]; stimulation, at 2 µM",1.6%
same,insulin secretion stimulation,[2],-0.4% (inactive)
same,viability decrease,[3],15.4% (inactive)
same,tube area decrease,[4],-32.8% (inactive)
same,GLP1 secretion stimulation,[5],2.9% (inactive)
same,inhibition of viability,[6],-10.4% (inactive)
same,viability decrease (inhibition),[7],21.5% (inactive)
same,viability decrease (inhibition),[8],3.9% (inactive)
same,red/green cell ratio (normalised),[9],0.82 (inactive)
same,normalised cell number,[9]; [15],1.25
same,normalised cell number,[9]; [16],1.03
same,fold change,[10]; [17],0.907 (inactive)
same,fold change,[10]; [18],1.07
same,cell count,[10]; [19],8630
same,cell count,[10]; [20],9520
same,remaining NAD,[11],10 nM (inactive)
OCCc1ccccc1,parasite load remaining,[13],52.9% (inactive)
same,viability,[13],121%
same,nuclear beta-catenin stimulation,[1]; at 10 µM,4.3% (inactive)
same,nuclear beta-catenin stimulation,"[1]; stimulation, at 2 µM",-0.1%
same,insulin secretion stimulation,[2],-0.8% (inactive)
same,viability decrease,[3],-30.2% (inactive)
same,tube area decrease,[4],-4.7% (inactive)
same,GLP1 secretion stimulation,[5],-0.7% (inactive)
same,inhibition of viability,[6],-7.95% (inactive)
same,viability decrease (inhibition),[7],11.9% (inactive)
same,viability decrease (inhibition),[8],-12.4% (inactive)
same,red/green cell ratio (normalised),[9],0.97 (inactive)
same,normalised cell number,[9]; [15],1.02
same,normalised cell number,[9]; [16],1
same,fold change,[10]; [17],0.881 (inactive)
same,fold change,[10]; [18],7.55
same,cell count,[10]; [19],11500
same,cell count,[10]; [20],13000
same,remaining NAD,[11],10 nM (inactive)
CC1=C(/C=C/C(C)=C/C=C/C(C)=C/C(=O)Nc2ccc(O)cc2)C(C)(C)CCC1,survival,[12],116 (inactive)
same,parasite load remaining,[13],39.4% (inactive)
same,viability,[13],108%
same,nuclear beta-catenin stimulation,[1]; at 10 µM,21.3% (inactive)
same,nuclear beta-catenin stimulation,"[1]; stimulation, at 2 µM",39.9%
same,insulin secretion stimulation,[2],2.3% (inactive)
same,viability decrease,[3],98.8% (active)
same,tube area decrease,[4],110% (active)
same,GLP1 secretion stimulation,[5],2.4% (inactive)
same,inhibition of viability,[6],90.4% (active)
same,viability decrease (inhibition),[7],118% (active)
same,viability decrease (inhibition),[8],94.3% (active)
same,z-score,[14]; [21],0.416 (inactive)
same,z-score,[14]; [22],0.408
